Data taken from PubChem BioAssay AID504832 (National Center for Advancing Translational Sciences (NCATS), 2011).
The whole screen tested about 310,000 compounds, of which about 18,000 (5.8%) were called active. Another 22% or so got no clear call; they are omitted. Calls follow the shape of the dose curve; as a rule, active = well fitted inhibition curve with a large enough effect; inconclusive = small, poorly fitted or top-dose-only effect, or another doubt; inactive = no such curve, though single readings can be large or run the other way. This excerpt belongs to a sample that is enriched for actives.

assay: Primary qHTS for delayed death inhibitors of the malarial parasite plastid, 48 hour incubation; conditions: P. falciparum luciferase growth in erythrocytes; series mostly up to 28.7 µM; activity change, negative = inhibition: at the top concentration
Summary of the method: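 Growth was read as firefly luciferase luminescence after a 48 h, 37 C, 5% CO2 exposure of compounds to reporter-bearing P. falciparum cultures (0.1% parasitemia, 2% hematocrit final) in Albumax-supplemented RPMI 1640.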
% is scaled to controls: 0 for no effect and ±100 for the full control effect; potency is read from the fitted curve at half-maximal effect.

| SMILES | activity change, negative = inhibition | Potency |
| --- | --- | --- |
| CCOC(=O)c1c(C)[nH]c2c1-c1ccccc1C(=O)C2=O | – | 1.47 µM (active) |
| Cc1ccc(NS(=O)(=O)c2ccc(C(=O)NCCCN3CCOCC3)cc2)cc1 | 4.35% (inactive) | – |
| COc1ccc(Nc2nc(Cl)nc(NCc3ccco3)n2)cc1 | -11.9% (inactive) | – |
| CC1CCN(C(=O)c2cccc(S(=O)(=O)N3CCCc4ccccc43)c2)CC1 | -65.1% (inactive) | – |
| Cc1sc2ncnc(Sc3nc4ccccc4s3)c2c1C | – | 1.85 µM (active) |
| CN(c1ccc(O)cc1)c1nc(-c2cccnc2)cs1 | 2.67% (inactive) | – |
| CCOC(=O)c1sc(NC(=O)C2CSC3(C)CCC(=O)N23)nc1C (stereo not drawn) | -29.7% (inactive) | – |
| CC(=O)c1ccccc1NC(=O)C1CC(=O)N(c2ccc3c(c2)OCCO3)C1 (stereo not drawn) | -4.46% (inactive) | – |
| Cc1cccc(N2C(=O)c3ccc(C(=O)Nc4cccc(C(=O)O)c4)cc3C2=O)c1 | 56.5% (inactive) | – |
| CCCOc1ccc(C(=O)C(CCC(CNCC)C(=O)c2ccc(OCCC)cc2)CNCC)cc1 (stereo not drawn) | – | 1.85 µM (active) |
| CN1CCN(S(=O)(=O)c2cccc(C(=O)N3CCc4ccccc43)c2)CC1 | 7.8% (inactive) | – |
| CCCCCC(=O)NC(=S)NNC(=O)c1ccc([N+](=O)[O-])cc1 | 11.8% (inactive) | – |
| CC1CN(S(=O)(=O)c2cccc(C(F)(F)F)c2)CN1C(=O)N1CCOCC1 (stereo not drawn) | 29% (inactive) | – |
| COc1c(C)c2c(c(O)c1C/C=C(\C)CCC(=O)O)C(=O)OC2 | – | 2.56 µM (active) |
| COc1ccc(Oc2cn[nH]c2-c2ccc(OC)cc2O)cc1 | – | 6.57 µM (active) |
| Cc1ccc(C(=O)OCC(=O)N2CC(C)CC(C)C2)cc1S(=O)(=O)N1CCCCC1 (stereo not drawn) | 1.05% (inactive) | – |
| CCCNC(=O)c1cnc(-c2ccccc2)nc1-c1ccccc1 | 0.447% (inactive) | – |

| SMILES | activity change, negative = inhibition | Potency |
| --- | --- | --- |
| Cc1ccc(C(=O)c2c(NC(=O)c3ccncc3)sc3c2CCCC3)cc1 | – | 6.57 µM (active) |
| O=C(COC(=O)c1cc(S(=O)(=O)N2CCOCC2)ccc1Cl)NCCc1ccccc1 | 15.4% (inactive) | – |
| Cc1ccc(NS(=O)(=O)c2ccc(F)cc2)nc1 | -3.15% (inactive) | – |
| CCOC(=O)c1c(C)[nH]c(C(=O)OCC(=O)c2ccc(OC)cc2OC)c1C | 50.2% (inactive) | – |
| CCOC(=O)c1[nH]ncc1CN1CCCC(C(=O)c2ccc(OC)cc2C)C1 (stereo not drawn) | 21.3% (inactive) | – |
| NC(=O)c1cc(S(=O)(=O)NCCCc2ccco2)cs1 | -26.8% (inactive) | – |
| CCn1c(SCc2ccccc2)nc2c(c1=O)SCC2 | -2.57% (inactive) | – |
| O=C(N/N=C/c1ccoc1)c1ccc(Cl)cc1Cl | 5.69% (inactive) | – |
| Cc1cccc(-n2c(C)cc(/C=N/NC(N)=S)c2C)c1 | -15.4% (inactive) | – |
| O=C(Cn1c(NCCO)nc2ccccc21)c1ccc(Cl)cc1Cl | – | 13.1 µM (active) |
| O=c1[nH]c(N2CCN(Cc3ccc4c(c3)OCO4)CC2)nc2c1CCCC2 | 11.4% [at 5.75 µM] (inactive) | – |
| Cc1ccc(CNS(=O)(=O)c2ccc3c(c2)N(C)CCO3)cc1 | 30.2% (inactive) | – |
| Cc1ccccc1OCC(=O)NNC(=O)c1cc(S(=O)(=O)N(C)C)ccc1N1CCCC1 | -1.17% (inactive) | – |
| CCOc1ccc(C(=O)Nc2cc(Cl)ccc2-n2cncn2)cc1OC | 15.5% (inactive) | – |
| O=C1C2CCCN2C(=O)N1CCCCN1CCN(c2cccc(C(F)(F)F)c2)CC1 (stereo not drawn) | -19.8% (inactive) | – |
| CCOc1ccccc1Oc1cn[nH]c1-c1ccc(OC)cc1O | – | 11.7 µM (active) |
